Records with an inconclusive call do not appear. Calls of active or inactive are those of the source. Unless noted, calls follow the shape of the dose curve; as a rule, active = well fitted curve in the direction sought with a large enough effect in the repeat runs; inconclusive = weak or mixed curves; inactive = no such curve, though single readings can be large; an effect the other way counts as inactive or inconclusive.
Key:
[1] = qHTS assay for small molecule agonists of the p53 signaling pathway (AID 651631; calls by dose curve; also: nearly all actives have a fitted effect of over 15% in size)
Outline: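 Quantitative high-throughput format: 4,000 p53RE-bla HCT-116 cells/well, 5 h pre-incubation, 16 h compound exposure at 37 °C, 2 h room-temperature substrate step, fluorescence intensity measured.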

[2] = qHTS assay for small molecules that induce genotoxicity in human embryonic kidney cells expressing luciferase-tagged ATAD5 (AID 651632); also: nearly all actives have a fitted effect of over 15% in size
Outline: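 Test compounds were delivered by pin tool onto HEK293T reporter cells (2,000/well) expressing ATAD5 fused to luciferase. After 16 hr at 37C, 5% CO2, Amplite was added for 30 min at room temperature and luminescence was measured.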

[3] = qHTS assay for small molecule agonists of the p53 signaling pathway - cell viability (AID 651633; calls by dose curve;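 also: p53RE-bla HCT reporter cells with a stable beta-lactamase p53 reporter; series mostly up to about 83 µM; nearly all actives have a fitted effect of over 30% in size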)
Outline: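 p53RE-bla cells were treated with compound for 16 hours at 37 C. Cytotoxicity was then measured as CellTiter-Glo luminescence after 30 min at room temperature.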

[4] = qHTS assay for small molecules that induce genotoxicity in human embryonic kidney cells expressing luciferase-tagged ATAD5 - cell viability (AID 651634; calls by dose curve; also: nearly all actives have a fitted effect of over 25% in size)
Outline: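 Quantitative high-throughput format. HEK293T cells expressing ATAD5 fused to luciferase were plated at 2,000 cells/well and treated 15.5 hr with compound versus DMSO. Viability was determined by fluorescent live-cell protease substrate, 30 min at 37C.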

[5] = qHTS assay for small molecule disruptors of the mitochondrial membrane potential - cell viability (AID 720634; calls by dose curve;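 also: human HepG2 liver cancer cells; series mostly up to about 83 µM; nearly all actives have a fitted effect of over 20% in size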)
Outline: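 Same-well counter-screen: following the MMP dye addition, CellTiter-Glo was added to 1 hr compound-treated HepG2 cells and luminescence read after 30 min at room temperature.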

[6] = qHTS assay for small molecule disruptors of the mitochondrial membrane potential (AID 720635); also: potency is read from the fitted curve at half-maximal effect
Outline: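 HepG2 cells exposed to compound 1 hr at 37C, then Mito-MPS dye 30 min. Ratio read of aggregate (540/590 nm) versus monomer (490/535 nm) fluorescence.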

[7] = qHTS assay to test for compound auto fluorescence at 590 nm (red) in HepG2 cells (AID 720674)
Outline: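 HepG2 cells, 2,000 per well in MEM with 10% FBS, attached overnight at 37 C, then got 23 nL compound or DMSO. After 1 hr at 37 C, 5% CO2, red fluorescence was read at 540/590 nm against Rose Bengal sodium as reference.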

[8] = qHTS assay to test for compound auto fluorescence at 535 nm (green) in HepG2 cells (AID 720675)
[9] = qHTS assay to test for compound auto fluorescence at 460 nm (blue) in HEK293 cells (AID 720678)
Outline: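 Intrinsic compound fluorescence is recorded in live HEK293 cultures after overnight incubation at 37C, 5% CO2, using excitation 405 nm and emission 460 nm. Values are referenced to triamterene.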

[10] = qHTS assay to test for compound auto fluorescence at 590 nm (red) in HEK293 cells (AID 720679)
Outline: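 Red autofluorescence, HEK293 cells: 2,000 cells/well; attach 4-5 hr 37C; add 23 nL cpd or DMSO; incubate o/n 37C 5% CO2; read Ex540/Em590; Rose Bengal sodium reference.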

[11] = qHTS assay to test for compound auto fluorescence at 535 nm (green) in HEK293 cells (AID 720680)
[12] = qHTS assay to test for compound auto fluorescence at 460 nm (blue) in HEK293 cell free culture (AID 720681)
Outline: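 Compounds were added to cell-free DMEM with 10% FBS and fluorescence read directly. The blue channel used 405 nm excitation and 460 nm emission, with triamterene as the reference fluorophore.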

[13] = qHTS assay to test for compound auto fluorescence at 535 nm (green) in HEK293 cell free culture (AID 720682)
Outline: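 Measurement is a direct plate read of green fluorescence (485 nm in, 535 nm out) after compound addition to serum-supplemented DMEM lacking cells, with fluorescein used to express intensities.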

[14] = qHTS assay to test for compound auto fluorescence at 590 nm (red) in HEK293 cell free culture (AID 720683)
Outline: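 Cell-free wells of DMEM with 10% FBS received compound, and intrinsic fluorescence was read at excitation/emission 540/590 nm. Values expressed as equivalence to Rose Bengal sodium.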

[15] = qHTS assay to test for compound auto fluorescence at 590 nm (red) in HepG2 cell free culture (AID 720684)
Outline: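 Auto fluorescence equivalency versus Rose Bengal sodium, red channel Ex/Em 540/590 nm; compounds in cell-free MEM/10% FBS; DMSO vehicle control.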

[16] = qHTS assay to test for compound auto fluorescence at 460 nm (blue) in HepG2 cell free culture (AID 720685)
Outline: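 Cell-free plates of MEM plus 10% FBS received 23 nL compound or DMSO vehicle; blue-channel (405/460 nm) intensity scored against triamterene as reference fluorophore.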

[17] = qHTS assay to test for compound auto fluorescence at 535 nm (green) in HepG2 cell free culture (AID 720686)
[18] = qHTS assay to test for compound auto fluorescence at 460 nm (blue) in HepG2 cells (AID 720687)
Outline: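 HepG2 cells in MEM with 10% FBS, attached overnight at 37 C, were exposed to compound or DMSO for 1 hr at 37 C, 5% CO2. Blue fluorescence was read at 405/460 nm, with triamterene as reference fluorophore.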

[19] = molecular target: Glucocorticoid receptor (Homo sapiens) (UniProt P04150); assay: qHTS assay to identify small molecule agonists of the glucocorticoid receptor (GR) signaling pathway (AID 720691; active = well fitted activation curve with a large enough effect in the signal ratio in the repeat runs, not every such curve was filed as active; the % refers to the signal ratio)
Outline: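 A HeLa cervical cancer line expressing GR and a glucocorticoid response element-driven beta-lactamase gene is treated with compounds for 18 h; LiveBLAzer B/G FRET substrate is then applied and fluorescence read.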

[20] = molecular target: Glucocorticoid receptor (Homo sapiens) (UniProt P04150); assay: qHTS assay to identify small molecule antagonists of the glucocorticoid receptor (GR) signaling pathway (AID 720692; active = well fitted inhibition curve with a large enough effect in the signal ratio in the repeat runs, not every such curve was filed as active; the % refers to the signal ratio)
Outline: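 GRE-bla HeLa line, dex-stimulated (5 nM final). Compound exposure 18 h, 37 C. Beta-lactamase FRET read after 2 h RT substrate.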
% is scaled to controls: 0 for no effect and ±100 for the full control effect.

Glucocorticoid receptor (Homo sapiens), sequence (P04150 whole entry, looked up): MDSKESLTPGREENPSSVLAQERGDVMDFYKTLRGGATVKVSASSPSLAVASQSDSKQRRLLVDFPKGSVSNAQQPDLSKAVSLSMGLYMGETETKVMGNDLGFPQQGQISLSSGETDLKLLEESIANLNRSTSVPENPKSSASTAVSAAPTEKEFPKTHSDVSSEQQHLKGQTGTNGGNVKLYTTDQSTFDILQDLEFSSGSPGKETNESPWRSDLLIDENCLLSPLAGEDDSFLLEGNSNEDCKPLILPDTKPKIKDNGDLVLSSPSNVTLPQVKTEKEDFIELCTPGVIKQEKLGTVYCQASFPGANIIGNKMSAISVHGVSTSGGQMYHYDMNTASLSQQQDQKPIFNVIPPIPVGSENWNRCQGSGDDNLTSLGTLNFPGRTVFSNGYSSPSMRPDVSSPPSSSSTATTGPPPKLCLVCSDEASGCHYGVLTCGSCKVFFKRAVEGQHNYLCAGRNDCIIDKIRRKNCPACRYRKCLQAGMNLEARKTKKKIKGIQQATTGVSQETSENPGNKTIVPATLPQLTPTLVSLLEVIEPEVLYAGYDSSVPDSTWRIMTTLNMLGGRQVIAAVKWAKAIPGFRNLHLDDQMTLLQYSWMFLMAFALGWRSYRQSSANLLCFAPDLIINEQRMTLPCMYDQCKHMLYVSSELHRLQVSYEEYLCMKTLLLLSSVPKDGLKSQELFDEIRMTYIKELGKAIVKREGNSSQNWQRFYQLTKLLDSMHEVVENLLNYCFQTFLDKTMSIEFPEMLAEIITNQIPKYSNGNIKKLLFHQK

N#CN=C1SCCN1Cc1ccc(Cl)nc1
inactive: Potency [1] | outcome [2] | Potency [3] | Potency [4] | Potency [5] | Potency [6] | outcome [7] | outcome [8] | outcome [9] | outcome [10] | outcome [11] | outcome [12] | outcome [13] | outcome [14] | outcome [15] | outcome [16] | outcome [17] | outcome [18] | Potency [19]

ClCOCCl
inactive: Potency [1] | outcome [2] | Potency [3] | Potency [4] | Potency [5] | Potency [6] | outcome [7] | outcome [8] | outcome [9] | outcome [10] | outcome [11] | outcome [12] | outcome [14] | outcome [16] | outcome [17] | outcome [18] | Potency [19] | Potency [20]

CCCCCCCCSC(=O)Oc1cc(Cl)nnc1-c1ccccc1
active: Potency [6] 30.6 µM
inactive: Potency [1] | outcome [2] | Potency [3] | Potency [4] | Potency [5] | outcome [7] | outcome [8] | outcome [9] | outcome [10] | outcome [11] | outcome [12] | outcome [13] | outcome [14] | outcome [15] | outcome [16] | outcome [17] | outcome [18]

NCC1(CC(=O)O)CCCCC1
inactive: Potency [1] | outcome [2] | Potency [3] | Potency [4] | Potency [5] | Potency [6] | fluorescence, relative to Rose Bengal [7] 0.106% [at 18.6 µM] | fluorescence, % of fluorescein control [8] 0.0214% [at 18.6 µM] | fluorescence, % of triamterene [9] 0.0823% [at 18.6 µM] | fluorescence, % of fluorescent control [10] 0.0233% [at 18.6 µM] | fluorescence, % of fluorescein [11] 0.112% [at 18.6 µM] | fluorescence, % of fluorescent control [12] 0.0173% [at 18.6 µM] | fluorescence, % of fluorescent control [14] 0.0512% [at 18.6 µM] | fluorescence, % of fluorescent control [16] 0.0583% [at 18.6 µM] | fluorescence, % of fluorescein control [17] -0.0096% [at 18.6 µM] | fluorescence, % of fluorescent control [18] 0.027% [at 18.6 µM] | Potency [19]

CCOP(=O)(CN(CCO)CCO)OCC
inactive: Potency [1] | outcome [2] | Potency [3] | Potency [4] | Potency [5] | Potency [6] | outcome [7] | outcome [9] | outcome [10] | outcome [11] | outcome [12] | outcome [13] | outcome [14] | outcome [15] | outcome [16] | outcome [17] | outcome [18] | Potency [19]

Cn1c(N)nc2c3cccnc3ccc21
inactive: Potency [1] | outcome [2] | Potency [3] | Potency [4] | Potency [5] | Potency [6] | outcome [7] | outcome [8] | outcome [9] | outcome [10] | outcome [11] | outcome [14] | outcome [15] | outcome [16] | outcome [17] | outcome [18]

CCC(C)(C#N)N=NC(C)(C#N)CC (stereo unspecified)
inactive: Potency [1] | outcome [2] | Potency [3] | Potency [4] | Potency [5] | outcome [7] | outcome [8] | outcome [9] | outcome [10] | outcome [11] | outcome [12] | outcome [13] | outcome [14] | outcome [15] | outcome [16] | outcome [17] | outcome [18]

CC1N=C(N)OC1c1ccccc1 (stereo unspecified)
inactive: Potency [1] | outcome [2] | Potency [3] | Potency [4] | Potency [5] | Potency [6] | outcome [7] | outcome [8] | outcome [9] | outcome [10] | outcome [11] | outcome [13] | outcome [14] | outcome [15] | outcome [16] | outcome [17] | outcome [18] | Potency [19]

OCC(Cl)CCl (stereo unspecified)
inactive: Potency [1] | outcome [2] | Potency [3] | Potency [4] | Potency [5] | Potency [6] | outcome [7] | outcome [9] | outcome [10] | outcome [11] | outcome [12] | outcome [13] | outcome [14] | outcome [15] | outcome [16] | outcome [17] | outcome [18] | Potency [19]

CCN(CC)CCOC(=O)C(O)(c1ccccc1)c1ccccc1
inactive: Potency [1] | outcome [2] | Potency [3] | Potency [4] | Potency [5] | outcome [7] | outcome [8] | outcome [9] | outcome [10] | outcome [11] | outcome [12] | outcome [13] | outcome [14] | outcome [16] | outcome [17] | outcome [18] | Potency [19]

Cc1cc(OC(=O)N(C)C)nn1C(=O)N(C)C
inactive: Potency [1] | outcome [2] | Potency [3] | Potency [4] | Potency [5] | outcome [7] | outcome [8] | outcome [9] | outcome [10] | outcome [11] | outcome [12] | outcome [14] | outcome [16] | outcome [17] | outcome [18]

COC(=O)c1ccccc1CS(=O)(=O)NC(=O)Nc1nc(OC)cc(OC)n1
inactive: Potency [1] | outcome [2] | Potency [3] | Potency [4] | Potency [5] | outcome [7] | outcome [8] | outcome [9] | outcome [10] | outcome [11] | outcome [12] | outcome [13] | outcome [14] | outcome [15] | outcome [16] | outcome [17] | outcome [18] | Potency [19] | Potency [20]

O=C(CCl)NCO
inactive: Potency [1] | outcome [2] | Potency [3] | Potency [4] | Potency [5] | outcome [7] | outcome [8] | outcome [9] | outcome [10] | outcome [11] | outcome [12] | outcome [13] | outcome [14] | outcome [15] | outcome [16] | outcome [17] | outcome [18]

CC(C)c1ccc(O)cc1
inactive: Potency [1] | outcome [2] | Potency [3] | Potency [4] | Potency [5] | outcome [7] | outcome [8] | outcome [9] | outcome [10] | outcome [11] | outcome [12] | outcome [13] | outcome [14] | outcome [15] | outcome [17] | outcome [18] | Potency [19]

CC(=NC#N)N(C)Cc1ccc(Cl)nc1
inactive: Potency [1] | outcome [2] | Potency [3] | Potency [4] | Potency [5] | outcome [7] | outcome [8] | outcome [9] | outcome [10] | outcome [11] | outcome [13] | outcome [14] | outcome [15] | outcome [16] | outcome [17] | outcome [18]

Cc1cccc2sc3nncn3c12
inactive: Potency [1] | outcome [2] | Potency [3] | Potency [4] | Potency [5] | outcome [7] | outcome [8] | outcome [9] | outcome [10] | outcome [11] | outcome [12] | outcome [14] | outcome [15] | outcome [16] | outcome [17] | outcome [18]
